Laboratory results taken from PubChem BioAssay (EPA / NIEHS).
Some compounds were tested as several samples or in several runs, with calls that do not always agree. Calls of active or inactive are those of the source. The calls were made as follows: active = hit-call score of the fitted dose curve at least 0.9, where 1 is the maximum; inactive = score below 0.9.

What was measured:
Decorin, DCN (gene 1634) = experiment: BSK_MyoF_Decorin: BioMAP Diversity Plus: MyoF Assay for Decorin Biomarker Activity (AID 2284265); conditions: primary human lung fibroblasts
Outline: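 Human lung fibroblasts in the MyoF system were exposed to compound for 24 h, after which decorin was quantified by ELISA. Activity was fitted in the positive direction relative to DMSO negative control.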

KRT18 (gene 3875) = experiment: BSK_BF4T_Keratin818: BioMAP Diversity Plus: BF4T Assay for Keratin 818 Biomarker Activity (AID 2284266); conditions: primary human bronchial epithelial cells with fibroblasts
Outline: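 Co-culture of human bronchial epithelial cells and dermal fibroblasts, chemical exposure 24 h. Keratin 8/18 measured by ELISA; positive-direction fit vs DMSO. SRB total protein run in parallel cultures for cytotoxicity.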

[1] = BSK_MyoF_SRB: Viability Assessment in the BioMAP Diversity Plus: MyoF Assay (AID 2284267); conditions: primary human lung fibroblasts;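 also: total protein by SRB absorbance in parallel cultures as cytotoxicity measure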
Outline: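 Human lung fibroblasts dosed with chemical and assessed 24 h later for overt cytotoxicity in parallel cultures. Total protein quantified by sulforhodamine B staining (0.1% SRB after 10% TCA fixation), read at 560 nm, analysed in positive direction versus DMSO baseline.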

[2] = read-out: Matrix Metallopeptidase 1 (MMP1), MMP1 (gene 4312); experiment: BSK_MyoF_MMP1: BioMAP Diversity Plus: MyoF Assay for Matrix Metallopeptidase 1 (MMP1) Biomarker Activity (AID 2284268); conditions: primary human lung fibroblasts
Outline: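 ELISA readout of MMP1 in primary human lung fibroblast cultures, 24 h post-dosing. Gain of signal versus DMSO vehicle control defines activity. Parallel SRB staining (0.1% after 10% TCA fixation, 560 nm) flags overt cytotoxicity.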

[3] = read-out: TIMP metallopeptidase inhibitor 1 (TIMP1), TIMP1 (gene 7076); experiment: BSK_MyoF_TIMP1: BioMAP Diversity Plus: MyoF Assay for TIMP metallopeptidase inhibitor 1 (TIMP1) Biomarker Activity (AID 2284269); conditions: primary human lung fibroblasts
Outline: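 ELISA quantified TIMP-1 levels after 24 h dosing of primary human lung fibroblasts, with DMSO as baseline. Parallel SRB total protein staining (0.1% SRB after TCA fixation, 560 nm) flagged overt cytotoxicity.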

[4] = read-out: Matrix Metallopeptidase 1 (MMP1), MMP1 (gene 4312); experiment: BSK_BF4T_MMP1: BioMAP Diversity Plus: BF4T Assay for Matrix Metallopeptidase 1 (MMP1) Biomarker Activity (AID 2284270); conditions: primary human bronchial epithelial cells with fibroblasts
Outline: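 Co-culture of human bronchial epithelial cells and dermal fibroblasts; MMP-1 levels measured by ELISA 24 hours after chemical dosing, relative to DMSO. Cytotoxicity checked in parallel cultures by SRB total-protein staining.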

[5] = read-out: Matrix Metallopeptidase 3 (MMP3), MMP3 (gene 4314); experiment: BSK_BF4T_MMP3: BioMAP Diversity Plus: BF4T Assay for Matrix Metallopeptidase 3 (MMP3) Biomarker Activity (AID 2284271); conditions: primary human bronchial epithelial cells with fibroblasts
Outline: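 Co-culture of human bronchial epithelial cells and dermal fibroblasts dosed 24 h; MMP-3 measured by ELISA, positive-direction fit versus DMSO. Cytotoxicity tracked by SRB total-protein staining (560 nm) in parallel cultures.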

[6] = read-out: Plasminogen Activator Inhibitor-1 (PAI1), SERPINE1 (gene 5054); experiment: BSK_BF4T_PAI1: BioMAP Diversity Plus: BF4T Assay for Plasminogen Activator Inhibitor-1 (PAI1) Biomarker Activity (AID 2284273); conditions: primary human bronchial epithelial cells with fibroblasts
Outline: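 Co-culture of human bronchial epithelial cells and dermal fibroblasts exposed to compound for 24 h. PAI-1 measured by ELISA; activity fitted in positive direction versus DMSO. Parallel SRB staining assessed overt cytotoxicity.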

[7] = BSK_BF4T_SRB: Viability Assessment in the BioMAP Diversity Plus: BF4T Assay (AID 2284274); conditions: primary human bronchial epithelial cells with fibroblasts
Outline: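 Co-culture of human bronchial epithelial cells and dermal fibroblasts (BioMAP BF4T) exposed 24 h. Total protein by sulforhodamine B staining (0.1% SRB after 10% TCA fixation, 560 nm) in parallel cultures; fitted vs DMSO.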

[8] = read-out: Tissue plasminogen activator (tPA), PLAT (gene 5327); experiment: BSK_BF4T_tPA: BioMAP Diversity Plus: BF4T Assay for Tissue plasminogen activator (tPA) Biomarker Activity (AID 2284272); conditions: primary human bronchial epithelial cells with fibroblasts
Outline: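 tPA level quantified by ELISA at 24 h post-treatment in bronchial epithelial/dermal fibroblast co-cultures, gain of signal scored against DMSO baseline. Parallel cultures stained with 0.1% SRB (560 nm) to flag overt cytotoxicity.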

Measured: AC50

FC(F)(F)C(F)(F)C(F)(F)C(F)(F)C(F)(F)C(F)(F)C(F)(F)C(F)(F)CCS
not listed: [8]
inactive: all other assays above

FC(F)(F)C(F)(F)C(F)(F)C(F)(F)C(F)(F)CCI
not listed: [8]
inactive: all other assays above

CC(C)(C)C(=O)CC(=O)C(F)(F)C(F)(F)C(F)(F)F
not listed: [8]
inactive: all other assays above

O=C(O)C(F)(F)C(F)(F)C(F)F
active: Decorin, DCN (gene 1634) 30 µM
inactive: Decorin, DCN (gene 1634) | KRT18 (gene 3875) | [1] | [2] | [3] | [4] | [5] | [6] | [7]

FC(F)(Br)C(F)(F)C(F)(F)C(F)(F)C(F)(F)C(F)(F)Br
not listed: [8]
inactive: all other assays above

N=C(N)C(F)(F)C(F)(F)C(F)(F)C(F)(F)C(F)(F)C(F)(F)C(F)(F)F
inactive: Decorin, DCN (gene 1634) | KRT18 (gene 3875) | [1] | [2] | [3] | [4] | [5] | [8] | [6] | [7]
active: [5] 33.6 µM

CC(=O)Nc1ccc(N=Nc2cc(C)ccc2O)cc1
inactive: Decorin, DCN (gene 1634) | [1] | [3]
active: [2] 31 µM

Cc1ccc(S(=O)(=O)OCC(F)(F)C(F)(F)C(F)(F)C(F)(F)C(F)(F)C(F)F)cc1
not listed: [3] | [8]
inactive: all other assays above

CO[Si](OC)(c1ccccc1)c1ccccc1
active: [1] 29.4 µM | [2] 28.9 µM
inactive: Decorin, DCN (gene 1634)

O=C(O)C(F)(F)C(F)(F)F
not listed: [3] | [8]
inactive: all other assays above

Oc1ccc(Nc2ccccc2)cc1
inactive: Decorin, DCN (gene 1634) | [1] | [2] | [3]

FC(F)(F)C(F)(F)C(F)(F)CI
not listed: [3] | [8]
inactive: all other assays above

CCCCNc1ccccc1
inactive: Decorin, DCN (gene 1634) | [1] | [2]

CCCCCCC(C)OC(=O)CCCCC(=O)OC(C)CCCCCC (centres undefined)
inactive: Decorin, DCN (gene 1634) | [1] | [2]

O=C(O)C=C(C(F)(F)F)C(F)(F)F
not listed: [3] | [8]
inactive: all other assays above

O[Si](c1ccccc1)(c1ccccc1)c1ccccc1
active: [1] 23.8 µM | [2] 13.9 µM
inactive: Decorin, DCN (gene 1634)

C=C(C)C(=O)OCCC(F)(F)C(F)(F)C(F)(F)C(F)(F)C(F)(C(F)(F)F)C(F)(F)F
not listed: [3] | [8]
inactive: all other assays above

C=C(C)C(=O)OCC(F)(F)C(F)(F)C(F)(F)F
not listed: [3]
inactive: all other assays above

O=C(O)C(F)(F)C(F)(F)OC(F)(F)F
not listed: [3] | [8]
inactive: all other assays above
